According to PubChem BioAssay (Tox21):
Results filed as inconclusive are left out. Calls of active or inactive are those of the source. Unless noted, calls follow the shape of the dose curve; as a rule, active = well fitted curve in the direction sought with a large enough effect in the repeat runs; inconclusive = weak or mixed curves; inactive = no such curve, though single readings can be large; an effect the other way counts as inactive or inconclusive.

Assays:
[1] = qHTS assay for small molecule agonists of the p53 signaling pathway (AID 651631; calls by dose curve; also: nearly all actives have a fitted effect of over 15% in size)
Outline: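 Fluorescence intensity from cleaved LiveBLAzer B/G substrate (2 h, room temperature) served as the signal. Beforehand, HCT-116 reporter cells bearing p53 response elements were treated 16 h at 37 °C with DMSO-dissolved compounds.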

[2] = qHTS assay for small molecules that induce genotoxicity in human embryonic kidney cells expressing luciferase-tagged ATAD5 (AID 651632); also: nearly all actives have a fitted effect of over 15% in size
Outline: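 HEK293T cells carrying a luciferase reporter tagged to ATAD5 were exposed to compound or DMSO vehicle for 16 hr at 37C, 5% CO2. Amplite was added, and after 30 min at room temperature luciferase activity was read as a marker of ATAD5 induction.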

[3] = qHTS assay for small molecule agonists of the p53 signaling pathway - cell viability (AID 651633; calls by dose curve;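 also: p53RE-bla HCT reporter cells with a stable beta-lactamase p53 reporter; nearly all actives have a fitted effect of over 30% in size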)
Outline: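 p53RE-bla cells were treated with compound for 16 hours at 37 C. Cytotoxicity was then measured as CellTiter-Glo luminescence after 30 min at room temperature.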

[4] = qHTS assay for small molecules that induce genotoxicity in human embryonic kidney cells expressing luciferase-tagged ATAD5 - cell viability (AID 651634; calls by dose curve; also: nearly all actives have a fitted effect of over 25% in size; also: potency is read from the fitted curve at half-maximal effect)
Outline: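 HEK293T cells expressing luciferase-tagged ATAD5 were exposed to compound or DMSO for 15.5 hr at 37C, 5% CO2. Viability was then read as live-cell protease activity by CellTiter-Fluor fluorescence after 30 min at 37C.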

[5] = qHTS assay for small molecule disruptors of the mitochondrial membrane potential - cell viability (AID 720634; calls by dose curve;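 also: human HepG2 liver cancer cells; nearly all actives have a fitted effect of over 20% in size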)
Outline: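 HepG2 cells seeded overnight at 37 C, then exposed to compound or DMSO for 1 hr at 37 C, 5% CO2. m-MPI dye added, then CellTiter-Glo for 30 min at room temperature; viability read as ATP luminescence.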

[6] = qHTS assay for small molecule disruptors of the mitochondrial membrane potential (AID 720635); also: potency is read from the fitted curve at half-maximal effect
Outline: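 HepG2 cells exposed to compound 1 hr at 37C, then Mito-MPS dye 30 min. Ratio read of aggregate (540/590 nm) versus monomer (490/535 nm) fluorescence.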

[7] = qHTS assay to test for compound auto fluorescence at 590 nm (red) in HepG2 cells (AID 720674)
Outline: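 HepG2 cells, 2,000 per well in MEM with 10% FBS, attached overnight at 37 C, then got 23 nL compound or DMSO. After 1 hr at 37 C, 5% CO2, red fluorescence was read at 540/590 nm against Rose Bengal sodium as reference.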

[8] = qHTS assay to test for compound auto fluorescence at 535 nm (green) in HepG2 cells (AID 720675)
[9] = qHTS assay to test for compound auto fluorescence at 460 nm (blue) in HEK293 cells (AID 720678)
Outline: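 HEK293, 2,000 cells/well, 10% dialyzed FBS; attach 4-5 hr 37C; pin compound or DMSO; o/n 37C/5% CO2; fluorescence 405/460 nm; triamterene-equivalent units.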

[10] = qHTS assay to test for compound auto fluorescence at 590 nm (red) in HEK293 cells (AID 720679)
Outline: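 Intensity at 540nm excitation and 590nm emission is reported as Rose Bengal sodium-equivalent autofluorescence. Measurements followed overnight exposure (37C, 5% CO2) of HEK293 cells, 2,000 per well, to 23 nL compound.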

[11] = qHTS assay to test for compound auto fluorescence at 535 nm (green) in HEK293 cells (AID 720680)
[12] = qHTS assay to test for compound auto fluorescence at 460 nm (blue) in HEK293 cell free culture (AID 720681)
Outline: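 Compounds were added to cell-free DMEM with 10% FBS and fluorescence read directly. The blue channel used 405 nm excitation and 460 nm emission, with triamterene as the reference fluorophore.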

[13] = qHTS assay to test for compound auto fluorescence at 535 nm (green) in HEK293 cell free culture (AID 720682)
Outline: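 Intrinsic compound fluorescence is measured in culture medium containing 10% FBS, with excitation at 485 nm and detection at 535 nm, referenced to fluorescein.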

[14] = qHTS assay to test for compound auto fluorescence at 590 nm (red) in HEK293 cell free culture (AID 720683)
Outline: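 Cell-free wells of DMEM with 10% FBS received compound, and intrinsic fluorescence was read at excitation/emission 540/590 nm. Values expressed as equivalence to Rose Bengal sodium.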

[15] = qHTS assay to test for compound auto fluorescence at 590 nm (red) in HepG2 cell free culture (AID 720684)
Outline: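 Compound was pinned into wells holding MEM with 10% FBS and no cells, and red fluorescence was read at Ex/Em 540/590 nm. Signal is expressed as auto fluorescence equivalency relative to Rose Bengal sodium.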

[16] = qHTS assay to test for compound auto fluorescence at 460 nm (blue) in HepG2 cell free culture (AID 720685)
Outline: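 Compound (23 nL) or DMSO pinned into cell-free MEM with 10% FBS; blue fluorescence read at 405/460 nm excitation/emission, expressed as auto-fluorescence equivalency to triamterene.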

[17] = qHTS assay to test for compound auto fluorescence at 535 nm (green) in HepG2 cell free culture (AID 720686)
[18] = biological target: Glucocorticoid receptor (Homo sapiens) (UniProt P04150); assay: qHTS assay to identify small molecule antagonists of the glucocorticoid receptor (GR) signaling pathway (AID 720692; active = well fitted inhibition curve with a large enough effect in the signal ratio in the repeat runs, not every such curve was filed as active; the % refers to the signal ratio)
Outline: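 GR-bla HeLa cells (beta-lactamase reporter under glucocorticoid response element) were pre-plated 4 h at 37 C, treated with compounds plus 5 nM dexamethasone (final) for 18 h, then read by LiveBLAzer B/G FRET fluorescence after 2 h.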

[19] = qHTS assay to test for compound auto fluorescence at 460 nm (blue) in HepG2 cells (AID 720687)
Outline: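 HepG2 cells in MEM with 10% FBS, attached overnight at 37 C, were exposed to compound or DMSO for 1 hr at 37 C, 5% CO2. Blue fluorescence was read at 405/460 nm, with triamterene as reference fluorophore.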

[20] = biological target: Glucocorticoid receptor (Homo sapiens) (UniProt P04150); assay: qHTS assay to identify small molecule agonists of the glucocorticoid receptor (GR) signaling pathway (AID 720691; active = well fitted activation curve with a large enough effect in the signal ratio in the repeat runs, not every such curve was filed as active; the % refers to the signal ratio); conditions: GR-bla HeLa, beta-lactamase reporter ratio, 18 h; activation: at 62.4 µM (top of the series) unless noted
Outline: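 GR-bla HeLa cells (beta-lactamase reporter under glucocorticoid response element) were plated 4 h at 37 C/5% CO2, given compounds in DMSO, and incubated 18 h at 37 C. LiveBLAzer B/G FRET substrate was added for 2 h at room temperature, then fluorescence intensity read.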
% is scaled to controls: 0 for no effect and ±100 for the full control effect.

Glucocorticoid receptor (Homo sapiens), sequence (P04150 whole entry, looked up): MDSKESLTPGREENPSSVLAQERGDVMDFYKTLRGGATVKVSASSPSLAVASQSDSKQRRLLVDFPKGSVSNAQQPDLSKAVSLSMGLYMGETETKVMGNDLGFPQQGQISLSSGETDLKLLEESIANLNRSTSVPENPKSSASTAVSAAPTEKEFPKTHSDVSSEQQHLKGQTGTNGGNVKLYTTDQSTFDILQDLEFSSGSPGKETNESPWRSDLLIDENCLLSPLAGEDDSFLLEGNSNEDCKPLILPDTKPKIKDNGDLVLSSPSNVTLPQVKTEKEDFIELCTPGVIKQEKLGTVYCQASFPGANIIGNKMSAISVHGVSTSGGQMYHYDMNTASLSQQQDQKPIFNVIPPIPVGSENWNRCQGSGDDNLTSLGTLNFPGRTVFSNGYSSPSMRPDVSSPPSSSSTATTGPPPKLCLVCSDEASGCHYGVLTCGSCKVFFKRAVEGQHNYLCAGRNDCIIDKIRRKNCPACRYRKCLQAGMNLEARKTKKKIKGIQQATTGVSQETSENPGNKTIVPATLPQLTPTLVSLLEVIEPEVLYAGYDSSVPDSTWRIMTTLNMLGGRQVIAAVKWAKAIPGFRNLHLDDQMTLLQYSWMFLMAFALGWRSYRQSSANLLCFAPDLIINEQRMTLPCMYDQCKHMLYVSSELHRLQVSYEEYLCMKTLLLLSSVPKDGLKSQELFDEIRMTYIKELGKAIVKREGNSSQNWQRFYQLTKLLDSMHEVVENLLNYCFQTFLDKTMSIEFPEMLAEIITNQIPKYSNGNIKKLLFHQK

O=C1CCC(=O)O1
inactive: Potency [1] | Potency [2] | Potency [3] | Potency [4] | Potency [5] | Potency [6] | Potency [7] | Potency [8] | outcome [9] | Potency [10] | outcome [11] | outcome [12] | outcome [13] | Potency [14] | Potency [15] | outcome [16] | Potency [17] | Potency [18]

OCCNCc1ccccc1
inactive: Potency [1] | Potency [2] | Potency [3] | Potency [4] | Potency [5] | Potency [6] | Potency [7] | Potency [8] | outcome [9] | Potency [10] | outcome [11] | outcome [12] | outcome [13] | Potency [14] | Potency [17] | outcome [19] | Potency [20] | Potency [18]

C=CCOC(=O)CCC1CCCCC1
inactive: Potency [1] | Potency [2] | Potency [3] | Potency [4] | Potency [5] | Potency [6] | Potency [8] | Potency [10] | outcome [11] | outcome [12] | outcome [13] | Potency [14] | Potency [15] | outcome [16] | Potency [17] | outcome [19] | Potency [20] | Potency [18]

CC(=O)NO
inactive: Potency [1] | Potency [2] | Potency [3] | Potency [4] | Potency [5] | Potency [7] | Potency [8] | outcome [9] | Potency [10] | outcome [11] | outcome [12] | outcome [13] | Potency [14] | Potency [15] | outcome [16] | Potency [20] | Potency [18]

CC[N+]1(CC)CCC(=C(c2ccccc2)c2ccccc2)C1C (stereo unspecified)
inactive: Potency [1] | Potency [2] | Potency [3] | Potency [4] | Potency [5] | Potency [6] | Potency [7] | Potency [8] | outcome [9] | Potency [10] | outcome [11] | outcome [12] | outcome [13] | Potency [14] | Potency [15] | outcome [16] | Potency [17] | outcome [19] | Potency [20] | Potency [18]

CC(=O)c1ccc2c(c1)N(CCCN1CCC(CCO)CC1)c1ccccc1S2
inactive: Potency [1] | Potency [2] | Potency [3] | Potency [4] | Potency [5] | fluorescence, relative to Rose Bengal [7] -0.311% [at 18.6 µM] | fluorescence, % of fluorescein control [8] 0.043% [at 18.6 µM] | fluorescence, % of triamterene [9] -0.0315% [at 18.6 µM] | fluorescence, % of fluorescent control [10] -0.278% [at 18.6 µM] | fluorescence, % of fluorescein [11] -0.0765% [at 18.6 µM] | fluorescence, % of fluorescent control [12] -0.0632% [at 18.6 µM] | activity change [13] -0.164% [at 18.6 µM] | fluorescence, % of fluorescent control [14] -0.134% [at 18.6 µM] | fluorescence, % of Rose Bengal [15] 0.583% [at 18.6 µM] | fluorescence, % of fluorescent control [16] -0.0052% [at 18.6 µM] | fluorescence, % of fluorescein control [17] 0.041% [at 18.6 µM] | Potency [20] | Potency [18]

CCNc1cc(O)ccc1C
inactive: Potency [1] | Potency [2] | Potency [3] | Potency [4] | Potency [5] | Potency [7] | Potency [8] | outcome [9] | Potency [10] | outcome [11] | outcome [12] | outcome [13] | Potency [14] | Potency [15] | outcome [16] | Potency [17] | outcome [19]

C[N+](C)(C)CCOC(=O)CCC(=O)OCC[N+](C)(C)C
inactive: Potency [1] | Potency [2] | Potency [3] | Potency [4] | Potency [5] | Potency [6] | Potency [7] | Potency [8] | outcome [9] | Potency [10] | outcome [11] | outcome [12] | outcome [13] | Potency [14] | outcome [16] | Potency [17] | outcome [19] | Potency [20]

O=C(NCCO[N+](=O)[O-])c1cccnc1
inactive: Potency [1] | Potency [2] | Potency [3] | Potency [4] | Potency [5] | Potency [6] | Potency [7] | Potency [8] | outcome [9] | Potency [10] | outcome [11] | outcome [12] | outcome [13] | Potency [14] | Potency [15] | outcome [16] | Potency [17] | outcome [19] | Potency [18]

CCCCCCCCCCCC(=O)OC[C@@H](O)[C@H]1OC[C@H](OCCO)[C@H]1OCCO
inactive: Potency [1] | Potency [2] | Potency [3] | Potency [4] | Potency [5] | Potency [6] | Potency [7] | outcome [9] | Potency [10] | outcome [11] | outcome [12] | outcome [13] | Potency [14] | Potency [15] | outcome [16] | outcome [19]

CCCCC(CC)CN1C(=O)C2C3C=CC(C3)C2C1=O (stereo unspecified)
active: Potency [6] 6.11 µM
inactive: Potency [1] | Potency [2] | Potency [3] | Potency [4] | Potency [5] | Potency [7] | Potency [8] | outcome [9] | Potency [10] | outcome [11] | outcome [12] | outcome [13] | Potency [14] | outcome [16] | Potency [17] | outcome [19] | Potency [20]

NCC(=O)O
inactive: Potency [1] | Potency [2] | Potency [3] | Potency [4] | Potency [5] | Potency [6] | Potency [7] | Potency [8] | outcome [9] | Potency [10] | outcome [11] | outcome [12] | outcome [13] | Potency [14] | outcome [16] | Potency [17] | outcome [19] | Potency [18]

Cc1ccc(N=Nc2c(O)c(C(=O)O)cc3ccccc23)c(S(=O)(=O)O)c1
inactive: Potency [1] | Potency [2] | Potency [3] | Potency [5] | Potency [7] | Potency [8] | outcome [9] | Potency [10] | outcome [11] | outcome [12] | outcome [13] | Potency [14] | Potency [15] | outcome [16] | Potency [17]
active: Potency [4] 11.8 µM
